Data: PubChem BioAssay AID1159580 (chemical genetic matrix, 2015)
Several values for one entry are separate records, joined by “and”; a condition that tells them apart may be missing. Identical values can stand only once. Out of some 5,500 compounds screened, about 2,000 (36%) were called active. Inconclusive results (about 18%) are left out. No stated cut-off is given here; in the data, active means normalized growth mostly below about 0.91 (no sharp cut-off); inconclusive means no clear call, values can overlap the other calls; inactive means mostly above about 0.92. The list shows a part of the results.

Assay: chemical genetic growth profiling, strain panel (AID 1159580);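 further: tested at 20 µM; growth read once vehicle control cultures reached saturation at 30 °C; 1 = growth at the plate median or of vehicle wells; lower values mean less growth of the strain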
Settings: S. cerevisiae deletion strains, growth OD

Measured: normalized growth

OC(c1cc(C(F)(F)F)nc2c(C(F)(F)F)cccc12)C1CCCCN1 (stereo not drawn)
inactive: locus YAL021C, strain ccr4, active compounds read low 0.995 | locus YAL026C, strain drs2, active compounds read low 0.972 | locus YAL030W, strain snc1, active compounds read low 1.02 | locus YBL061C, strain skt5, active compounds read low 1.01 | locus YBR009C, strain hhf1, active compounds read low 1.01 | locus YBR021W, strain FUR4, active compounds read low 0.965 | locus YBR023C, strain chs3, active compounds read low 1 | locus YBR171W, strain sec66, active compounds read low 1.02 | locus YBR229C, strain ROT2, active compounds read low 0.988 | locus YBR231C, strain swc5, active compounds read low 1.01 | locus YBR279W, strain paf1, active compounds read low 1.02 | locus YCL011C, strain gbp2, active compounds read low 1.01 | locus YCL016C, strain dcc1, active compounds read low 1 | locus YCL029C, strain bik1, active compounds read low 0.999 | locus YCL069W, strain vba3, active compounds read low 0.999 | locus YCR088W, strain abp1, active compounds read low 1.01 | locus YDL005C, strain med2, active compounds read low 1.01 | locus YDL035C, strain GPR1, active compounds read low 0.968 | locus YDL040C, strain nat1, active compounds read low 1.02 | locus YDL074C, strain BRE1, active compounds read low 0.945 | locus YDL101C, strain DUN1, active compounds read low 0.993 | locus YDL134C, strain PPH21, active compounds read low 0.966 | locus YDL185W, strain tfp1, active compounds read low 0.979 | locus YDL192W, strain arf1, active compounds read low 0.997 | locus YDR001C, strain nth1, active compounds read low 1.01 | locus YDR069C, strain doa4, active compounds read low 1.01 | locus YDR101C, strain arx1, active compounds read low 0.993 | locus YDR137W, strain rgp1, active compounds read low 1.12 | locus YDR150W, strain NUM1, active compounds read low 0.995 | locus YDR159W, strain sac3, active compounds read low 0.999 | locus YDR162C, strain NBP2, active compounds read low 0.969 | locus YDR195W, strain ref2 1.02 | locus YDR297W, strain sur2, active compounds read low 1.01 | locus YDR318W, strain mcm21, active compounds read low 0.988 | locus YDR334W, strain swr1, active compounds read low 1.01 | locus YDR335W, strain msn5, active compounds read low 1.01 | locus YDR388W, active compounds read low 0.995 | locus YDR392W, strain spt3, active compounds read low 0.997 | locus YDR502C, strain sam2, active compounds read low 0.987 | locus YEL003W, strain gim4, active compounds read low 1.02 | locus YEL037C, strain rad23, active compounds read low 1.02 | locus YEL061C, strain CIN8 (second series), active compounds read low 1 | locus YEL061C, strain CIN8, active compounds read low 0.994 | locus YER015W, strain faa2, active compounds read low 1.01 | locus YER016W, strain bim1, active compounds read low 1.01 | locus YER110C, active compounds read low 0.996 | locus YER111C, strain swi4, active compounds read low 1.01 | locus YER155C, strain BEM2 (second series), active compounds read low 1.02 | locus YER155C, strain BEM2, active compounds read low 0.997 | locus YER167W, strain BCK2, active compounds read low 0.971 | locus YFR010W, strain ubp6, active compounds read low 1 | locus YGL078C, strain dbp3, active compounds read low 0.985 | locus YGL086W, strain mad1, active compounds read low 0.988 | locus YGL167C, strain pmr1, active compounds read low 1.02 | locus YGL173C, strain kem1, active compounds read low 1.02 | locus YGL227W, strain vid30, active compounds read low 1 | locus YGL240W, strain doc1, active compounds read low 1.03 | locus YGL248W, strain PDE1, active compounds read low 0.997 | locus YGL253W, strain hxk2, active compounds read low 1 | locus YGR078C, strain PAC10, active compounds read low 0.98 | locus YGR135W, strain pre9, active compounds read low 0.973 | locus YGR229C, strain SMI1, active compounds read low 0.95 | locus YGR252W, strain gcn5, active compounds read low 0.922 | locus YHR013C, strain ard1, active compounds read low 1 | locus YHR027C, strain rpn1, active compounds read low 1.02 | locus YHR030C, strain SLT2, active compounds read low 0.994 and 0.969 | locus YHR079C, strain IRE1 (second series), active compounds read low 0.985 | locus YHR079C, strain IRE1, active compounds read low 0.984 | locus YHR094C, strain hxt1, active compounds read low 0.988 | locus YHR129C, strain ARP1, active compounds read low 0.99 | locus YHR142W, strain chs7, active compounds read low 0.984 | locus YHR200W, strain rpn10, active compounds read low 0.996 | locus YIL066C, strain RNR3, active compounds read low 0.973 | locus YIL073C, strain SPO22, active compounds read low 0.979 | locus YIL125W, strain kgd1, active compounds read low 0.995 | locus YIR030C, strain dcg1, active compounds read low 0.99 | locus YJL092W, strain hpr5, active compounds read low 1.01 | locus YJL095W, strain BCK1 (second series), active compounds read low 1 | locus YJL095W, strain BCK1, active compounds read low 0.969 and 0.948 | locus YJL115W, strain asf1, active compounds read low 1.01 | locus YJL129C, strain trk1, active compounds read low 1.02 | locus YJL134W, strain LCB3, active compounds read low 0.993 | locus YJL154C, strain vps35, active compounds read low 1.01 | locus YJL164C, strain tpk1, active compounds read low 0.986 | locus YJL166W, strain qcr8, active compounds read low 1.02 | locus YJL168C, strain set2, active compounds read low 0.99 | locus YJL187C, strain SWE1 (second series), active compounds read low 0.991 | locus YJR043C, strain POL32, active compounds read low 0.979
